Assay outcomes as filed in PubChem BioAssay.
A selection: hits, their analogues and other compounds. The true share with any hit is near 3.6%.
Anthrax LF prot: blocks Bacillus anthracis lethal factor protease | multiplex microsphere protease cleavage assay, LF | actives 0.12% (n = 360,000) | inhibition, % at 10 µM | AID 588501 | P15917; further: plate controls were buffer without enzyme for full effect and enzyme alone for no effect
Target sequence (P15917 whole entry, looked up): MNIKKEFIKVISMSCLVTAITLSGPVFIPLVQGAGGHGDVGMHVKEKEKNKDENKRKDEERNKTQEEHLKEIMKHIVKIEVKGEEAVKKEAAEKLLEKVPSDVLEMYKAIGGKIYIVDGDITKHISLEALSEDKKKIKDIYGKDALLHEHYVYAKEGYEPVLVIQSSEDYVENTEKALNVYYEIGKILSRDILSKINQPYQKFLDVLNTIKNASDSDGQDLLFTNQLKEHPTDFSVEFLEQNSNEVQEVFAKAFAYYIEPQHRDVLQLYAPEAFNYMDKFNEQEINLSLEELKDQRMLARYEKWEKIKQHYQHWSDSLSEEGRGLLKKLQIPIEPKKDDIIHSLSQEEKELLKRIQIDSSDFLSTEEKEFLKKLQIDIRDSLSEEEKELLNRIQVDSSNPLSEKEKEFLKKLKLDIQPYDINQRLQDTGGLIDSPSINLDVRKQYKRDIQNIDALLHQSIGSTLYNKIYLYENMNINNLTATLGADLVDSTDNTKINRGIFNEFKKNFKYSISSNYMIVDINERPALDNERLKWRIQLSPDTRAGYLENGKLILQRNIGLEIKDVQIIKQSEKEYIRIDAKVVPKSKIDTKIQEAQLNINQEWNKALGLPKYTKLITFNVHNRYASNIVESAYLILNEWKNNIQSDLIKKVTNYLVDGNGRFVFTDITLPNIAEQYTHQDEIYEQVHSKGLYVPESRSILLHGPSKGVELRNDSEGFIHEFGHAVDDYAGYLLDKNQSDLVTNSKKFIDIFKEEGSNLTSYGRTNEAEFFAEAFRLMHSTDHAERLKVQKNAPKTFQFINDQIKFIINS
MazEF act: activators of E. coli MazEF toxin-antitoxin RNase. FAM/BHQ RNA-DNA oligo cleavage fluorescence, 5 h. activation, % at 20 µM. actives 0.32% (n = 350,000). AID 504720; in the data active means activation above about 50%
BoNT F protease: blocks Botulinum neurotoxin F light chain protease. Multiplex microsphere protease cleavage assay, flow cytometry. inhibition, % at 10 µM. actives 0.22% (n = 360,000); in the data active means inhibition above about 35%, passing the limit was not always enough; inconclusive means no clear call, values can overlap the other calls; further: plate controls were buffer without enzyme for full effect and enzyme alone for no effect
Bead autofluor: counter-screen for toxin protease inhibitors: compound fluorescence; compound autofluorescence counterscreen, microsphere flow cytometry; hits give high values; fluorescence intensity (no concentration beside the values); actives 3.1% (n = 360,000); AID 624483; in the data active means fluorescence intensity above about 16000; inconclusive means no clear call, values can overlap the other calls
BoNT A protease: blocks Botulinum neurotoxin A light chain protease; multiplex microsphere protease substrate cleavage, flow cytometry; inhibition, % at 10 µM; actives 0.17% (n = 360,000); AID 588499; further: plate controls were buffer without enzyme for full effect and enzyme alone for no effect
* marks the source's active call; other numbers are inactive results; ? = inconclusive; · = no result given; ! = not active in a repeat. Unless noted, no stated cut-off is given here; in the data, active means inhibition above about 30%; inconclusive means no clear call, values can overlap the other calls; inactive means below that.

SMILES	Anthrax LF prot	MazEF act	BoNT F protease	Bead autofluor	BoNT A protease
CCOC(=O)C(C)Sc1ncnc2nc[nH]c12 (stereo not given)	-2.9	0.5	-2.7	24038*	?
CCOC(=O)c1cnc(SCC(=O)N2CCc3ccccc32)nc1N	-2.7	67.8*	-23.9	8550	-2.5
CCOc1ccccc1CNC(=O)Cn1ccc2cc(S(=O)(=O)N3CCCC3)ccc21	-1.5	4.6	-8.2	6200	-1.2
O=C1CN(C(=O)COC(=O)Cc2ccsc2)c2ccccc2N1	-2.5	5.7	-4.5	23072*	?
COc1ccc(-c2csc(N(CC3CCCO3)C(=O)c3cccs3)n2)cc1 (stereo not given)	-2.2	2.2	-3.9	22735*	?
COc1cc(NC(=O)C(F)(F)F)cc(OC)c1	-2.9	12.3	-4.8	16433*	-0.9
Cc1ccc(/C=C(\NC(=O)c2ccccc2)C(=O)N2CCCCC2)cc1	-5.3	8.3	-6.7	4428	-1.7
O=C(CN1CCCc2ccccc21)NC(=O)NCc1ccco1	-4.3	-7.3	-3.4	17200*	-1.0
COc1ccc(CN2C(=O)C(CC(=O)NC3CCCCC3)CC(C(=O)N(C(C)C)C(C)C)=C2C)cc1 (stereo not given)	-0.2	-3.5	4.3	3738	0.0
O=C(COC(=O)C1CC1)c1c[nH]c2ccccc12	-16.1	-0.4	4.8	19998*	4.3
O=C(C[C@H]1C[C@H](C(=O)N2CCCCC2)[C@@]2(CCc3ccccc3)c3[nH]c4ccc(Cl)cc4c3CCN2C1=O)NCCN1CCOCC1	3.1	28.1	0.5	4249	-0.2
COc1ccc2c(c1)c1ncn(CCN3CCNCC3)c(=O)c1n2C	-2.1	1.0	2.1	22441*	2.5
Cc1cc(C)cc(C(=O)N2CCC3(CC2)NCCc2[nH]cnc23)c1	-0.3	-3.2	11.8	4838	2.1
CN(Cc1nc2ccccc2n1C)C(=O)c1cccs1	-6.3	-0.7	-3.0	22484*	-0.8
Cc1oc(C(=O)O)cc1COc1ccc2c3c(c(=O)oc2c1)CCC3	-4.2	0.7	-4.4	20992*	?
COC(=O)c1ccccc1NC(=O)c1cc2nc(C3CC3)cc(C(F)(F)F)n2n1	-2.4	3.3	-3.2	21329*	-4.3
Cc1ccccc1-c1cnc2c(c1)C(=O)N([C@H](C)CO)C[C@@H](C)[C@H](CN(C)C(=O)c1ccncc1)O2	-1.5	10.4	-3.2	3872	0.4
Cc1ccc(/C=N/n2c(C)n[nH]c2=S)o1	-0.3	-5.6	2.7	22498*	1.1
COc1cccc(C2CC(c3ccccc3)Nc3ncnn32)c1 (stereo not given)	0.2	-2.9	0.4	22399*	-0.4
COC(=O)c1ccsc1NC(=O)CN1CCN(Cc2ccc3c(c2)OCO3)CC1	-1.0	-7.3	0.9	21667*	1.8
CC(C)c1ccc(-c2csc3nc[nH]c(=O)c23)cc1	-7.6	12.0	?	4043	0.0
CSCCC(NS(=O)(=O)c1ccccc1)C(=O)OCc1cc(=O)oc2cc(O)ccc12 (stereo not given)	?	-1.3	-18.9	?	-7.0
Cc1ccc(N2C(=O)c3n[nH]c(C)c3C2c2ccco2)cc1 (stereo not given)	-2.1	2.9	-1.7	22119*	?
CCC(C)NC(=O)c1ccc(CS(=O)(=O)Cc2ccc(Cl)cc2)o1 (stereo not given)	-1.8	1.1	-6.2	23433*	-3.5
CCc1ccc(-c2nc(NC(=S)NC(=O)c3cccs3)sc2C)cc1	0.3	1.2	-1.1	23514*	-0.8
SMILES	Anthrax LF prot	MazEF act	BoNT F protease	Bead autofluor	BoNT A protease
CC(=O)c1c(C)[nH]c(C(=O)CN2C(=O)NC(C)(CCC(C)C)C2=O)c1C (stereo not given)	2.6	6.6	1.1	3328	-0.1
CC1Cc2cc(-c3csc(N)n3)ccc2O1 (stereo not given)	5.4	8.5	?	3888	-4.0
C=C(C)Cn1c(N2CCN(c3ccc(OC)cc3)CC2)nc2c1c(=O)n(C)c(=O)n2C	0.1	4.6	-1.5	3887	-0.2
Cc1c(C(=O)OCC(=O)N2CC(=O)Nc3ccccc32)oc2ccccc12	-2.7	-17.1	1.4	4076	0.2
CCCc1cc(-n2ccnc2)n2c(nc3ccccc32)c1C#N	-1.6	82.1*	3.8	5393	1.7
Cc1cc(Nc2ccc(F)cc2)nc(N)n1	0.8	4.9	-3.1	23182*	0.1
O=C(COc1ccccc1)NC(Cc1c[nH]c2ccccc12)C(=O)O (stereo not given)	-5.1	-0.8	0.5	16391*	0.5
CCc1nc2ccc(C(=O)NCCCN3CCCC3=O)cn2c1N(CC)Cc1cccc(Br)c1	0.5	·	-1.3	3494	-0.4
Cn1c(=O)c(=O)n(C)c2cc(S(=O)(=O)N3CCC(N4CCCCC4)CC3)ccc21	-12.8	5.5	2.7	9247	0.4
COc1ccc(CNc2nc3nc(C)c(Cl)c(C)n3n2)cc1	2.4	4.5	14.1	4098	-2.0
O=C(Nc1c2c(nn1-c1ccccc1)CS(=O)(=O)C2)c1ccccc1Br	-1.6	4.5	4.0	5685	0.3
CC1CC(=O)N(CC(=O)NCc2ccco2)c2ccccc2S1 (stereo not given)	-0.8	-1.3	-2.9	23847*	-2.0
Cc1n[nH]c(=S)n1/N=C/c1cccc(OCc2ccccc2)c1	-4.2	6.1	-7.1	2686	-0.7
CC(=NNC(=S)N1CCCCCC1)c1cccc2cccnc12	-8.9	5.5	-21.2	3474	3.0
Cc1ccc(S(=O)(=O)N2CCCC(C(=O)NCc3ccco3)C2)cc1Cl (stereo not given)	0.1	-3.4	12.6	19976*	11.2
C=C(C)c1ccc(C(C)(C)NC(=O)N(Cc2ccccc2)Cc2ccco2)cc1	-2.0	-1.3	-1.1	22989*	?
Cc1ccccc1-n1c(C)nnc1SCc1nc2ccccc2s1	-0.3	8.3	-20.2	11103	0.7
CS(=O)(=O)N1CCN(C(=O)c2c(F)cccc2F)CC1	-0.7	-3.0	-2.8	23941*	-1.4
Cn1c(SCc2ccc(Cl)cc2)nc(C(F)(F)F)cc1=O	-4.4	-3.3	-6.5	20153*	-2.2
CCOc1cc(/C=N\NC(=O)c2ccc(C)nc2)cc([N+](=O)[O-])c1O	-0.7	-3.1	-5.5	19947*	-1.7
Cc1ccc2nc(NC(=O)CN(C)S(=O)(=O)c3ccc(Br)s3)sc2c1	-3.2	9.1	-0.8	2070	-0.4
COc1cccc(C2=NO[C@@H]3C(=O)N(Cc4ccccc4)C(=O)[C@H]23)c1OC	-6.1	2.7	-8.0	8668	-0.4
CC(=O)NCCn1c(SCc2cccc([N+](=O)[O-])c2)nc2ccccc2c1=O	-1.1	-1.1	1.8	5116	0.1
Cc1ccc(C(=O)OCC(=O)Nc2ccccc2)cc1NC(=O)c1ccco1	-3.8	2.5	0.3	17209*	-1.3
CN(c1ccccc1C(=O)Nc1ccc(S(=O)(=O)N2CCCCC2)cc1)S(C)(=O)=O	0.6	1.5	-6.7	20379*	-1.5
C/C(=N\NS(=O)(=O)c1ccc([N+](=O)[O-])cc1)c1c[nH]c2ccccc12	-1.6	51.9*	-4.0	6263	-1.6
